Among the data in PubChem BioAssay (NCI) are growth values, retold here.

SMILES strings stand for the structures. About 83,000 compounds went through this panel and 20% of them were active in at least one assay; those are over-represented in the sample as a whole.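 The test compound was applied at a single concentration to cells in 96-well plates for 48 hours, and percent growth was recorded.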 Values without a mark were called inactive. Activity calls are given as the source filed them. Rule for the calls: active = growth percent below 10; inactive = the rest.

Test systems include NCI-H23 lung; NCI-H322M lung; HOP-62 NSCLC; NCI-H460 lung; HOP-92 NSCLC; NCI-H522 lung; A549/ATCC NSCLC; 786-0 renal; DU-145 prostate; K-562 leukemia; MALME-3M melanoma; MDA-MB-231 breast; RXF 393 renal; SF-268 CNS; SF-539 CNS; UACC-257 melanoma; M14 melanoma; COLO 205 colon; SF-295 CNS.
What all share (test): NCI-60 one-dose screen, 48 h (100 = growth as untreated, 0 = no growth, -100 = all killed)
Holding throughout (conditions): 10 µM

As to `O=P(O)(O)OCC(O)CO` (stereo unspecified), the growth was 107% with NCI-H23 lung; 107% in the experiment with NCI-H322M lung; 104% in the experiment with HOP-62 NSCLC; 109% in the experiment with NCI-H460 lung; 96.1% in the experiment with HOP-92 NSCLC; 109% with NCI-H522 lung. The growth with A549/ATCC NSCLC was 97.3%; with 786-0 renal, 101%; in the experiment on DU-145 prostate, 107%; with K-562 leukemia it was 113%; with MALME-3M melanoma it was 110%; with MDA-MB-231 breast, 111%. In addition, the growth was 107% in the experiment with RXF 393 renal; 108% in the experiment on SF-268 CNS; 105% with SF-539 CNS; 102% in the experiment with UACC-257 melanoma; 101% in the experiment with M14 melanoma.
In the case of `COc1cccc(/C=N/NC(=S)NC2CC3CCC2C3)c1O` (stereo unspecified), the growth with NCI-H23 lung was 71%; in the experiment with NCI-H322M lung it was 62.2%; in the experiment on HOP-62 NSCLC, 39.6%; in the experiment on NCI-H460 lung, 3.68% (active); in the experiment with HOP-92 NSCLC, 55.5%; with NCI-H522 lung, 64.7%. For the same molecule, the growth in the experiment on A549/ATCC NSCLC is 43.9%; in the experiment with 786-0 renal, 86.3%; with COLO 205 colon, 105%; with DU-145 prostate, 56.6%; in the experiment with K-562 leukemia it was 39.3%; with MALME-3M melanoma, 35.9%. In addition, the growth with MDA-MB-231 breast is 55.4%; with RXF 393 renal it was 51.5%; with SF-268 CNS it was 63.3%; in the experiment on SF-295 CNS, 15.9%; with SF-539 CNS, 69.8%; in the experiment on UACC-257 melanoma, 73.6%. Also, in the experiment with M14 melanoma, the growth is 55.7%.
As to `CC(=O)/C(Cc1ccccc1)=N/O`, the growth was 97.3% in the experiment on NCI-H23 lung; 105% with NCI-H322M lung; 98.4% in the experiment with HOP-62 NSCLC; 105% in the experiment with NCI-H460 lung; 68% in the experiment with HOP-92 NSCLC; 74.3% with NCI-H522 lung. The growth is 95.4% in the experiment on A549/ATCC NSCLC; 102% in the experiment with 786-0 renal; 97.9% with COLO 205 colon; 115% in the experiment with DU-145 prostate; 85.5% in the experiment on K-562 leukemia; 104% in the experiment on MALME-3M melanoma. For the same molecule, the growth with MDA-MB-231 breast is 100%; with RXF 393 renal, 109%; in the experiment on SF-268 CNS it was 104%; with SF-295 CNS, 105%; in the experiment with SF-539 CNS it was 91.9%; in the experiment with UACC-257 melanoma it was 89.5%. In the experiment with M14 melanoma, the growth is 94.8%.
As for `COc1cc2c3cc1Oc1c(OC)c(OC)cc4c1C(Cc1ccc(O)c(c1)Oc1ccc(cc1)CC3N(C)CC2)N(C)CC4` (stereo unspecified), the growth with NCI-H23 lung was 10.8%; in the experiment with NCI-H322M lung it was 44.6%; in the experiment on HOP-62 NSCLC, 4.33% (active); with NCI-H460 lung, 2.92% (active); in the experiment with HOP-92 NSCLC it was -17.1% (active); with NCI-H522 lung it was -34.4% (active). The growth was -33% (active) in the experiment on A549/ATCC NSCLC; 32.3% in the experiment with 786-0 renal; -97.3% (active) in the experiment on COLO 205 colon; 33.4% in the experiment on DU-145 prostate; 0.419% (active) in the experiment with K-562 leukemia; -79.3% (active) in the experiment with MALME-3M melanoma. Besides, the growth was -24.1% (active) with MDA-MB-231 breast; -14.9% (active) in the experiment on RXF 393 renal; 36.2% in the experiment with SF-268 CNS; -23.5% (active) in the experiment on SF-539 CNS; -62.2% (active) in the experiment on UACC-257 melanoma; -77.8% (active) in the experiment on M14 melanoma.
Turning to `C/C(=N/NC(N)=O)c1ccco1`, the growth was 97.1% in the experiment on NCI-H23 lung; 107% with NCI-H322M lung; 85.7% in the experiment with HOP-62 NSCLC; 107% with NCI-H460 lung; 89.8% with HOP-92 NSCLC; 90.5% with NCI-H522 lung. Also, the growth in the experiment with A549/ATCC NSCLC was 83.7%; in the experiment on 786-0 renal it was 99.9%; with DU-145 prostate, 110%; in the experiment on K-562 leukemia, 88.3%; in the experiment on MALME-3M melanoma it was 93.4%; in the experiment with MDA-MB-231 breast, 118%. Moreover, the growth is 108% with RXF 393 renal; 104% in the experiment with SF-268 CNS; 104% in the experiment with SF-295 CNS; 101% in the experiment with SF-539 CNS; 83% in the experiment on UACC-257 melanoma; 91.8% in the experiment on M14 melanoma.
